# Assay outcomes: PubChem BioAssay, National Center for Advancing Translational Sciences (NCATS)
# In the library only some 10% were active in any assay of this set; here they are far more common.
# JMJD2A Tudor inh – qHTS Assay for Inhibitors of JMJD2A-Tudor Domain | AlphaScreen JMJD2A-Tudor / H3K4me3 peptide binding | Potency, µM (series often up to 114 µM), for inactives: top-dose activity change, negative = inhibition, usual class: inhibitors | 4.4% of 390,000 active | AID 504339, 2011; also: potency is read from the fitted curve at half-maximal effect; % is scaled to controls: 0 for no effect and ±100 for the full control effect; nearly all actives have a fitted effect of over 50% in size
# HP1b chromo inh – HTS for Inhibitors of HP1-beta Chromodomain Interactions with Methylated Histone Tails. Potency, µM (doses to about 114 µM), without a hit: at the top dose activity change, negative = inhibition, usual class: inhibitors. AID 540317, 2011. AlphaScreen HP1-beta / biotin-H3K9me3 peptide binding. 0.56% of 390,000 active; also: potency is read from the fitted curve at half-maximal effect; nearly all actives have a fitted effect of over 70% in size
# Target sequence (P83916 whole entry, looked up): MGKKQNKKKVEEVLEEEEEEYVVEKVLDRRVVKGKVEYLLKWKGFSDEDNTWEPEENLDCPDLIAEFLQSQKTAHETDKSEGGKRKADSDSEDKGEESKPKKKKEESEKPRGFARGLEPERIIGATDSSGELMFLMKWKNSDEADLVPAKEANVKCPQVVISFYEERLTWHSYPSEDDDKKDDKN
#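 HP1-beta protein (50 nM final) preincubated 30 min at room temperature with biotinylated H3(1-18)K9me3 peptide (50 nM) in PBS pH 7.4, 0.01% Tween-20, then compound added for 30 min. AlphaScreen streptavidin donor/nickel chelate acceptor beads (10 ug/mL final), 30 min dark, luminescence read.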
# Six1-Eya2 inh – qHTS Assay for Inhibitors of the Six1/Eya2 Interaction; Homeobox protein SIX1 (Homo sapiens) + Protein phosphatase EYA2 (Homo sapiens), …; AlphaScreen GST-Six1/His-Eya2 binding, biochemical; active compounds read low; activity change, % (no concentration beside the values); 0.56% of 360,000 active; in the data active = activity change below about -65%; inconclusive = mostly about -30% to -63%; also: % is scaled to controls: 0 for no effect and ±100 for the full control effect
#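 AlphaScreen luminescence read after one hour at 37 °C in darkness. Pin-transferred compounds met GST-Six1 and His-Eya2 protein (5X stock 250 nM/500 nM) plus glutathione donor and Ni-chelate acceptor beads (5X, 50 ug/mL).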
# CtBP-E1A inh – qHTS Assay for Inhibitors of the CtBP/E1A Interaction | CtBP / adenovirus E1A interaction (AlphaScreen) | AlphaScreen GST-E1A/His-CtBP binding, 1536-well; active compounds read low | activity change, % (concentration not given with the values) | 0.49% of 340,000 active | AID 651724, 2012; in the data active = activity change below about -65%; inconclusive = mostly about -30% to -63%; also: % is scaled to controls: 0 for no effect and ±100 for the full control effect
#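 In 5 uL wells, 23 nL compound meets equimolar GST-E1A and His-CtBP (5X stock 125 nM each) for 2 h, 37 °C. Beads (5X, 50 ug/mL) then 1 h, 37 °C, dark.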
# BAZ2B block – qHTS Assay for Inhibitors of BAZ2B; Bromodomain adjacent to zinc finger domain protein 2B (Homo sapiens), Q9UIF8; AlphaScreen BAZ2B-H3K14Ac peptide displacement; Potency, µM (doses to about 114 µM), inactives show at the highest dose activity change, negative = inhibition, actives largely listed as inhibitors; 4.4% of 360,000 active; also: potency is read from the fitted curve at half-maximal effect; % is scaled to controls: 0 for no effect and ±100 for the full control effect; nearly all actives have a fitted effect of over 60% in size
#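 AlphaScreen displacement: compounds (up to 110uM) incubated 30 min at room temperature with a preformed 50 nM BAZ2B/50 nM biotinylated H3K14Ac peptide complex in PBS pH 7.4 with Tween-20. Donor and acceptor beads at 10 ug/mL final added, 20 min light-protected before reading.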
# G9a inh – qHTS Assay for Inhibitors of Histone Lysine Methyltransferase G9a. Histone-lysine N-methyltransferase EHMT2 (Homo sapiens), Q96KQ7. G9a H3K9 monomethylation, AlphaScreen, 2 h. Potency, µM (top dose mostly 102 µM), without a hit: top-dose activity, negative = inhibition, hits mostly inhibitors. 8.8% of 350,000 active; also: potency is read from the fitted curve at half-maximal effect; % is scaled to controls: 0 for no effect and ±100 for the full control effect; nearly all actives have a fitted effect of over 75% in size
# Target sequence (Q96KQ7 913-1193 limits assumed): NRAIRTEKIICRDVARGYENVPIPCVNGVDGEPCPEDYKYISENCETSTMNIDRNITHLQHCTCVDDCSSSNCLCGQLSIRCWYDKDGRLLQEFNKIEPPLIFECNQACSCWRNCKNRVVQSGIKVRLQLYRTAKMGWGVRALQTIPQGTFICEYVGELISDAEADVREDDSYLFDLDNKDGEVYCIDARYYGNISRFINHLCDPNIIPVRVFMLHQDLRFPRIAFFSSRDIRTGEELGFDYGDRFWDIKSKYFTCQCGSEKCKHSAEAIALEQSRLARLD
#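 Quantitative HTS format: methyltransferase activity on a biotin-tagged H3K9 peptide is measured by AlphaScreen, using a rabbit anti-monomethyl-H3K9 antibody with streptavidin donor and anti-IgG acceptor beads. Final levels are 20 nM enzyme, 500 nM peptide, 20 uM SAM; 2 h RT.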
# * marks the source's active call; other numbers are inactive results; u = inconclusive; x = not tested or not shown; ! = not confirmed by another sample; [ ] = another dose, or the depositor's remark. Unless noted, calls follow the shape of the dose curve; as a rule, active = well fitted inhibition curve with a large enough effect; inconclusive = small, poorly fitted or top-dose-only effect; inactive = no such curve, though single readings can be large or run the other way.
SMILES,JMJD2A Tudor inh,HP1b chromo inh,Six1-Eya2 inh,CtBP-E1A inh,BAZ2B block,G9a inh
CC(C)(C)N(CC#CCC(O)(c1ccccc1)c1ccccc1)CCO,22.4µM*,-11.5%,-2.8,x,79.4µM*,8.91µM*
CCn1c(N2CCN(CC(=O)c3ccc(OC)cc3)CC2)nc2ccccc21,-16.8%[57.1 µM],5.7%,-0.3,-12.5,1.2%,-46.1%[59 µM]
O=c1nc2c(O)cccn2c2c1c(=O)[nH]c1ccccc12,22.4µM*,-13.2%,-83.0*,4.0,u,44.7µM*
COc1cc(OC)cc(C(=O)NNC(=S)NC2CC2)c1,5.9%[57.1 µM],36.7%,-0.7,0.7,2.5%,56.2µM*
O=C(Nn1c(C2CCCCC2)nc2ccccc2c1=O)c1ccc([N+](=O)[O-])cc1Cl,-3.7%,11.4%,-15.5,-21.6,-17.8%,-5.7%
Cc1cc(-c2n[nH]c(=S)n2/N=C/C(Cl)=C/c2ccccc2)n[nH]1,56.2µM*,-17.5%,-13.0,6.2,u,1.58µM*
S=C(Nc1ccc(CN2CCCCC2)cc1)Nc1cccc(Cl)c1Cl,u,22.4%,-3.9,-4.2,-24.9%,39.8µM*
Cn1c(SCC(=O)O)nnc1-c1cccc(NC(=O)c2cccc3ccccc23)c1,-4.4%[11.4 µM],33.2%,-4.0,-6.8,-13.3%,31.6µM*
COc1cccc(N(C(=O)CNC(=O)c2ccco2)C(C(=O)NC2CCCC2)c2cccnc2)c1 (centres undefined),-20.7%,20.0%,14.8,-6.3,-2.0%,12.2%
O=C(NC(=S)Nc1ccc(N2CCOCC2)cc1)c1cncc(Br)c1,-29.1%,u,-9.0,-12.5,u,u
CCOC(=O)N1CCC2(CC1)C(C#N)=C(N)OC1=C2C(=O)CCC1,-12.0%,8.6%,11.5,9.2,-1.5%,11.6%
CC(C)(C)c1ccc(OCCC(=O)Nc2cccc(S(=O)(=O)N3CCOCC3)c2)cc1,-27.0%,16.7%,-0.7,-5.1,1.1%,-2.1%
COc1ccc(N2C(=O)[C@@H]3[C@H](C2=O)[C@H]2c4ccccc4C=CN2[C@@H]3C(C)=O)cc1,u,-14.0%,-10.5,25.8,u,8.91µM*
Cc1cc(C(=O)N/N=C/c2cc(Br)ccc2OC(=O)c2ccccc2)n[nH]1,-12.0%,44.1%,u,-67.0*,9.9%,11.4%[59 µM]
CNC(=O)c1[nH]cnc1C(=O)N[C@@H](C)C(=O)OC(C)(C)C,-33.8%,12.8%,0.7,-0.2,-23.9%,14.1%[12.7 µM]
Cc1ccc(-c2csc(N(CCO)CCCn3c(C(F)(F)F)nc4ccccc43)n2)cc1,-34.0%,5.0%,5.8,12.0,u,44.7µM*
Cc1ccc(NC(=S)NNC(=O)c2c(Cl)c(C)nn2C)cc1,-34.2%,-13.0%,0.1,15.4,-1.5%,1.41µM*
COCCN(C(=O)CSc1cc(C)c2ccccc2n1)c1c(N)n(CC(C)C)c(=O)[nH]c1=O,9.8%,40.4%,0.0,0.2,-16.7%,2.0%[12.7 µM]
O=C(c1nnsc1S(=O)(=O)c1ccc(Cl)cc1)N1CCOCC1,-15.0%,23.1%,2.2,15.8,-23.4%,50.1µM*
CCOCCSc1n[nH]c(=O)n1CCc1ccccc1,-6.4%,15.7%,7.1,-4.9,2.7%,43.9%[0.501 µM]
Cc1ccc(Nc2nc(=O)c3cccnc3s2)cc1,-8.6%,30.4%,-26.9,-15.2,-0.4%,-9.5%[59 µM]
CC(=O)NC(c1ccc([N+](=O)[O-])cc1)c1c(O)ccc2ccccc12 (centres undefined),u,1.7%,-3.8,-7.1,-37.7%,44.7µM*
NC12CC3CC(CC(C3)C1)C2,-1.4%,74.2%,0.0,0.0,7.0%,1.78µM*!
NC(c1csc(Nc2ccc(C(F)(F)F)cn2)n1)C1CCCCC1 (centres undefined),x,x,-12.4,-13.4,x,x
CCn1cc(C(=O)Nc2ccccc2C(=O)OC)cn1,-7.0%,35.1%,0.7,10.3,x,x
SMILES,JMJD2A Tudor inh,HP1b chromo inh,Six1-Eya2 inh,CtBP-E1A inh,BAZ2B block,G9a inh
O=C(Oc1ccc(Cl)c2cccnc12)N1CCOCC1,-15.7%,37.3%,1.4,-1.0,-0.5%,2.3%[59 µM]
O=C(Nc1ccc(N2CCCC2)c(Cl)c1)c1cccs1,44.7µM*,u,-1.2,-15.9,44.7µM*,28.2µM*
CCC[C@@H](NS(=O)(=O)c1ccc(C)cc1)C(=O)Oc1ccc2c3c(c(=O)oc2c1)CCC3,-9.3%,18.1%,-5.6,-10.6,2.4%,u
Cc1cc(/C([O-])=C(/C(=S)Nc2ccccc2)[n+]2ccccc2)c(C)n1-c1ccccc1,x,u,-4.9,-19.0,u,50.1µM*
Cc1ccc(-n2ncc3c(=O)n(-c4cccc(C)c4)c(=O)[nH]c32)cc1,x,x,-7.0,-3.9,x,x
NC(=O)CN1CCN(c2ccccc2F)CC1,-5.1%,28.3%,17.8,0.5,-5.8%,-11.5%[12.7 µM]
COc1ccc(Nc2nc(-c3ccccc3)nc3ccccc23)cc1S(=O)(=O)N1CCOCC1,-8.1%,52.6%,-23.8,-4.4,-34.7%,-0.3%
CCCCn1c(N)c(N(CCOC)C(=O)c2cc(-c3ccc(OC)c(OC)c3)nc3ccccc23)c(=O)[nH]c1=O,-14.5%,20.1%,5.5,-1.3,-36.2%,11.2µM*
Fc1cccc(CCN2CCNC[C@@H]2Cc2ccccc2)c1,56.2µM*,14.0%,0.3,-1.6,x,x
O=c1c2ccccc2nc(-c2ccco2)n1/N=C/c1ccccc1O,-21.3%,31.3%,u,-11.3,1.3%,-0.5%[59 µM]
O=C(CC1C(=O)NCCN1Cc1cccc(C(F)(F)F)c1)NC1CCCCCC1 (centres undefined),-30.3%,19.6%,0.5,1.6,-21.4%,39.8µM*
CCC(=O)Nc1cc(SCCO)cc([N+](=O)[O-])c1,-6.3%,27.4%,-0.2,-16.5,-26.3%,16.3%
